Bioassay records (PubChem BioAssay)
Nrf2 block: blocks Nrf2 signaling; 2.1% of 360,000 active; A549 ARE-Fluc reporter, luciferase luminescence, 18-24 h; Potency, µM (titrated, usually from 46 µM), without a hit: at the top dose activity change, negative = inhibition, hits mostly inhibitors; also: % is scaled to controls: 0 for no effect and ±100 for the full control effect; nearly all actives have a fitted effect of over 60% in size
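Concentration-response testing used A549 ARE_Fluc cells at 5000 cells/well. Following an 18-24 h compound incubation, viability was read by fluorescence (Ex 405/Em 525) and luciferase output by luminescence.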
A549 viability: A549 cytotoxicity, counter-screen for Nrf2 inhibitors. A549 ARE-Fluc cells, CellTiter-Fluor viability, 18-24 h. Potency, µM (top dose mostly 46 µM), for the others: at the highest dose activity change, negative = cytotoxicity, actives largely listed as inhibitors. 0.16% of 390,000 active. AID 504648; also: % is scaled to controls: 0 for no effect and ±100 for the full control effect
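A549 ARE_Fluc cells in 5% FBS OPTI-MEM were exposed to compounds in concentration-response for 18-24 h at 37 deg C. Viability was read by CellTiter-Fluor fluorescence (Ex 405/Em 525) after 30 min, before the luciferase read.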
ATXN viability: reduces viability in counter-screen for ATXN expression inhibitors; S2 cells (HEK-293 line with an ATXN2-luciferase reporter) viability, CellTiter-Fluor protease fluorescence, 24 h; Potency, µM (top dose mostly 56.7 µM), hits mostly cytotoxic; 0.49% of 400,000 active; also: nearly all actives have a fitted effect of over 40% in size
ATXN2 expr inh: ATXN2 expression inhibition; Potency, µM (series often up to 57 µM), without a hit: at the highest dose activity change, negative = inhibition, hits mostly inhibitors; AID 1745845; 0.72% of 360,000 active; HEK-293 ATXN2-luciferase reporter, luminescence, 24 h; also: % is scaled to controls: 0 for no effect and ±100 for the full control effect; nearly all actives have a fitted effect of over 55% in size
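ATXN2-luciferase reporter cells (luciferase flanked by upstream and downstream ATXN2 gene portions) were treated 24 h at 37 °C with compounds at up to 57 uM. SteadyGlo luminescence gave expression; GF-AFC fluorescence gave viability.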
Nrf2 activator: Nrf2 pathway activation; AREc32 ARE-luciferase reporter (MCF7-derived line), luminescence, 24 h; Potency, µM (series often up to 46.1 µM), without a hit: top-dose activation, actives largely listed as activators; 0.31% of 410,000 active; AID 624171; also: % of control where 0% means no effect; nearly all actives have a fitted effect of over 65% in size
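Nrf2 activation is followed as ARE-luciferase induction in the AREc32 line after one day of compound treatment; luminescence is read with Steady-Glo.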
* = called active by the depositor; i = inactive; ? = inconclusive; · = not tested or not shown; ! = a repeat was not active. Sampled rows, rich in hits. Any-hit rate of the full collection: about 2.9%. Calls follow the shape of the dose curve; as a rule, active = well fitted curve in the direction sought with a large enough effect; inconclusive = small, poorly fitted or top-dose-only effect, or another doubt; inactive = no such curve, though single readings can be large; an effect the other way counts as inactive or inconclusive. Potency is read from the fitted curve at half-maximal effect.

SMILES	Nrf2 block	A549 viability	ATXN viability	ATXN2 expr inh	Nrf2 activator
CCCCCCC(C)(C)c1ccc([C@@H]2C[C@H](O)CC[C@H]2CCCO)c(O)c1	-1.3%	-12.3%	10µM*	14.1µM*	-0.4%
COc1ccc(-c2cc(-c3ccccc3)[n+](C)c(-c3ccccc3)c2)cc1	?	?	i	8.91µM*	5.8%
CCCCCCC(=O)N/N=C/c1c(O)n(CCCC)c(=S)[nH]c1=O	20.6µM*	-16.0%	i	?	0.1%
Cc1ccc(-c2cc(-c3ccc(C)cc3)[n+](-c3ccc(C(=O)O)cc3)c(-c3ccc(C)cc3)c2)cc1	9.1%	0.6%	i	-0.5%	1.3%
COc1cccc(OP(=O)(Nc2ccccc2)Oc2cccc(OC)c2)c1	-27.8%	6.0%	?	21.3%	-3.0%
COc1ccc(CCNC(=O)N2c3ccccc3Sc3ccccc32)cc1	16.4µM*	?	?	-24.0%	0.4%
Cn1c(=O)oc2cc(S(=O)(=O)CCC(=O)NCCc3ccccc3)ccc21	?	-4.3%	i	13.4%	1.4%
COC(=O)c1ccc(NC(=O)CSc2nc3ccc(N4C(=O)C5C6C=CC(C6)C5C4=O)cc3s2)cc1 (configuration not stated)	18.4µM*	?	?	?	0.1%
C=C1C(=O)OC2CC(C)C3C=CC(=O)C3(C)C(O)C12 (configuration not stated)	5.8µM*	10.3µM*	?	?	-2.8%
NC(=Nc1ccccc1)NN=Cc1c[nH]c2ccccc12	?	-11.6%	?	-2.5%	8.2%
COc1ccc(-n2nnnc2C(c2cccs2)N2CCC3(CC2)C(=O)NCN3c2ccccc2)cc1 (configuration not stated)	·	·	?	?	-1.2%
Cc1ccc(NCc2cccn2-c2nnc(N3CCC(C(=O)NCc4ccc(OC(C)C)cc4)CC3)s2)cc1	25.9µM*	-14.7%	·	·	0.0%
COc1ccc(C(=O)NCc2cc3ccccc3n2C)cc1	?	-1.7%	i	31.8%	3.9%
C[C@]12N[C@H](Cc3ccccc31)c1ccccc12	22.8%	-3.1%	i	-2.0%	2.1%
COc1ccc(OC(=O)N2C/C(=C/c3ccccc3)C(=O)/C(=C\c3ccccc3)C2)cc1	-4.9%	-13.4%	31.6µM*	?	?
CCOc1ccc(NCc2cccn2-c2nnc(N3CCC(C(=O)NCC(C)c4ccccc4)CC3)s2)cc1 (configuration not stated)	14.6µM*	1.3%	·	·	1.0%
COc1ccc(-[n+]2c(-c3ccccc3)cc(-c3ccc(C)cc3)cc2-c2ccccc2)cc1	20.6µM*	?	?	?	0.2%
COC1CC2C=C(C)C=CC=CC(=O)NC(c3ccccc3)CC=CCCC(O)CC(=O)C2=C1O (configuration not stated)	·	·	14.1µM*	2.82µM*	-3.1%
O=c1c2ccccc2sn1-c1ccc(Cl)cc1	·	·	17.8µM*	?	?
COc1ccc(-n2nnnc2C(c2cc3ccccc3o2)N2CCC(n3c(=O)[nH]c4ccccc43)CC2)cc1 (configuration not stated)	·	·	7.94µM*	7.94µM*	-0.2%
O=C1C=CC2C3C(=O)N(c4ccccc4)C(=O)C3C1N2Cc1ccccc1 (configuration not stated)	13.1%	0.0%	5.97µM*	?	?
CN(c1ccc(OCC(=O)N2CCN(C/C=C/c3ccccc3)CC2)cc1)S(=O)(=O)c1cccs1	?	11.7%	i	?	2.1%
CNCCC(Oc1ccc(C(F)(F)F)cc1)c1ccccc1 (configuration not stated)	0.5%	-3.9%	31.6µM*	28.2µM*!	3.1%
C/C=C1/CC(C)C(C)(O)C(=O)OCC2CCN3CCC(OC1=O)C23 (configuration not stated)	10.9%	0.6%	i	-10.3%	0.4%
Cc1sc2c(c1C)C(c1ccc(C(C)(C)C)cc1)=NCC(=O)N2CC(=O)Nc1nccs1	11.6µM*	-23.9%	i	-10.2%	0.4%
SMILES	Nrf2 block	A549 viability	ATXN viability	ATXN2 expr inh	Nrf2 activator
c1ccc2nc3ccccc3nc2c1	20.6µM*	?	i	6.4%	3.8%
O=c1[nH]c2ccccc2n1C1CCN(C(c2cc3ccccc3o2)c2nnnn2-c2ccc3c(c2)OCCO3)CC1 (configuration not stated)	·	·	?	12.6µM*	-0.6%
COC(=O)C1=C(c2ccccc2)C[C@@H]2CC[C@H]1N2C(=O)NCCCOC(C)C	-24.6%	3.9%	i	7.9%	-0.2%
Cc1[nH]c2ccccc2c1C(=O)CN1CC=C(c2ccccc2)CC1	?	-14.9%	i	-5.4%	0.0%
Cc1c(P(=S)(c2ccccc2)c2ccccc2)[n+]2ccccc2n1C/C=C/c1ccccc1	?	-18.0%	14.1µM*	?	-3.2%
C[C@]12CC[C@@H](O)CC1=CC(=O)C1C2CC[C@]2(C)C(=O)CCC12 (some centres not stated)	15.5%	-0.5%	i	-0.3%	3.4%
CC1(C)C(C(=O)N2CCN(c3ccc(Cl)cc3)CC2)C1(C)C	-20.0%	-3.1%	i	?	-0.2%
CN1OCC2Cn3c(nc4ccccc43)C21 (configuration not stated)	0.9%	1.8%	i	1.5%	-1.1%
CC(C)N1OC2CC1c1nc3ccccc3n1C2 (configuration not stated)	2.6%	-0.3%	i	-1.0%	-0.9%
COc1ccc(NC(=O)c2ccc(COCC(F)(F)C(F)F)cc2)cc1	?	-15.5%	i	8.2%	0.3%
O=C(NCCCl)Nc1ccccc1NS(=O)(=O)c1cccs1	-4.5%	-3.4%	?	0.4%	-0.3%
COc1ccc2o/c(=N\O)c(C(=O)Nc3ccc(C)cc3)cc2c1	5.3%	2.7%	?	·	0.1%
CCN(CC)C(=O)c1ccc(NC(=O)CCn2nc(-c3ccc(Cl)cc3)c3ccccc3c2=O)cc1	25.9µM*	-15.4%	?	?	-0.6%
Cc1ccc(NC(=O)c2cc(-c3cc(Cl)ccc3C)n[nH]2)cc1NS(C)(=O)=O	·	·	10µM*	?	-0.2%
CCCCC(=O)N/N=C/c1c(O)n(CC)c(=S)[nH]c1=O	-7.1%	-2.9%	i	-9.6%	-0.1%
